Reference: PubChem BioAssay AID525 (The Scripps Research Institute Molecular Screening Center, 2006)
Screen size: about 65,000 compounds; about 360 (0.55%) were called active.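 Rule for the calls: active = inhibition above the mean inhibition of all tested compounds plus 3 SD (cut at about 48% in these data); inactive = the rest.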 The full list was thinned out, with actives kept by preference.

molecular target: Steroidogenic factor 1 (Homo sapiens) (UniProt Q13285); experiment: suppressors of SF-1 driven luciferase transcription – cell-based, CHO-K1, Gal4-SF-1 LBD, luciferase luminescence, primary screen (AID 525); conditions: CHO-K1 Gal4-SF-1 LBD luciferase reporter; at 10 µM; hits give high values;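 note: 0% = SF-1 transfected cells with DMSO and 100% = mock-transfected cells lacking SF-1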
Sequence (Q13285 whole entry, looked up, the tested form may be a part): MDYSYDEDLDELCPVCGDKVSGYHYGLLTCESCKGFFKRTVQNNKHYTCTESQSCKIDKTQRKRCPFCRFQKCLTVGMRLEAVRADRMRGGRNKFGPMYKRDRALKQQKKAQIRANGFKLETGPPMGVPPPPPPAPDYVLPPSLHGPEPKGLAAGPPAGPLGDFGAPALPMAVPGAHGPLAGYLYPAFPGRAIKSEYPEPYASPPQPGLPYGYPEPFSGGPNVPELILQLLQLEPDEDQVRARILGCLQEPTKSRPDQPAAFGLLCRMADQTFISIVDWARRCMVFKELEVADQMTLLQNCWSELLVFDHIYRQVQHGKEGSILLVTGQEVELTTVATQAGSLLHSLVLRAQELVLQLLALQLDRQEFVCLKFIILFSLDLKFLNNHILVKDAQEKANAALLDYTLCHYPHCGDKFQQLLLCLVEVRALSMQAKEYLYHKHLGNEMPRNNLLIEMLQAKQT

Structure (SMILES) | inhibition
CCOC(=O)N1CCN(C(=O)C2CCCN(c3ncnc4c3sc3cccc(F)c34)C2)CC1 (stereo not given) | 2.8% (inactive)
CCOc1ccc(-c2nnc(-c3ccco3)o2)cc1 | 48% (active)
CCCCOc1ccc(-c2ncc(C(=O)OCC)c(N)n2)cc1 | -49.8% (inactive)
CC(C)(C)NC(=O)Cn1nnc(-c2ccccc2Cl)n1 | -50% (inactive)
CCn1c(CNc2ccc(OC)cc2)nnc1SCC(=O)c1ccc(OC)cc1 | 9.6% (inactive)
COC(=O)N1CN(C(=O)OC)CN(C(=O)OC)C1 | -1.7% (inactive)
CCCOC(=O)Nc1ccccc1C(N)=O | -2.2% (inactive)
O=C(CN1CCN(c2ccccn2)CC1)NCc1cccs1 | -7.1% (inactive)
O=C(c1cccs1)N1CCN(C(=O)N2CCOCC2)CC1 | -0.9% (inactive)
COc1ccccc1Oc1ccc(S(=O)(=O)Nc2cccnc2)cc1 | 13.8% (inactive)
Cc1cc(C)c(NC(=O)CS(=O)CC(=O)Nc2cccnc2)c(C)c1 (stereo not given) | 2.2% (inactive)
COC(=O)c1ccc(NCC(=O)c2ccccc2)cc1 | -68.7% (inactive)
CCOC(=O)CNC(=O)CSc1nnc(-c2cccc(OC)c2)n1CC | 12.5% (inactive)
O=C(NCc1ccccc1)C1C(=O)N(Cc2ccccc2)C(=O)C1C1(O)CCCC1 (stereo not given) | 4.4% (inactive)
O=C(CN1C(=O)C2C3C=CC(C3)C2C1=O)NCC1COc2ccccc2O1 (stereo not given) | -7.1% (inactive)
COc1ccccc1N1CC(O)=C(c2nc3ccccc3s2)C1=N | -13.3% (inactive)
O=C(CSc1nnc2ccccn12)c1ccccc1 | -55.3% (inactive)
CC(C)C(=O)Nc1cccc(C(=O)Nc2ccc3c(c2)OCO3)c1 | -55% (inactive)
COc1ccc(Nc2cc(C)nc(-n3nc(C)cc3C)n2)cc1 | 53.7% (active)
COc1ccc(-c2cn3ccsc3n2)cc1 | -53.3% (inactive)
O=C(NCCN1C(=O)C2C3C=CC(C3)C2C1=O)Nc1ccccn1 (stereo not given) | -7.6% (inactive)
COc1ccc(C2=NOC(C(=O)NCc3ccco3)C2)cc1OC (stereo not given) | -23.3% (inactive)
CN(C)c1ccc(CNC23CN4CN(CN(C4)C2)C3)cc1 | 14.1% (inactive)
CC(C)COC(=O)c1ccc(NC(=O)C2C3C=CC(C3)C2C(=O)O)cc1 (stereo not given) | -63.7% (inactive)
CC1CN(c2cc(=O)n(Cc3ccc(F)cc3)c(=O)[nH]2)CC(C)O1 (stereo not given) | -7.1% (inactive)

Structure (SMILES) | inhibition
O=C(Cn1cc2c(n1)CCCCC2)NCCN1CCOCC1 | 8.1% (inactive)
CCS(=O)(=O)N1CCC(C(=O)N2CCN(c3ccccc3)CC2)CC1 | 0.7% (inactive)
O=C(Nc1ccc(NC(=O)c2cccs2)cn1)c1ccco1 | -73.3% (inactive)
CC(=O)c1c(N2CCOCC2)nc(=S)n(Cc2ccccc2)c1C | 4.9% (inactive)
CC1=C(C(=O)OCc2ccccc2)C(c2ccco2)n2ncnc2N1 (stereo not given) | 14.7% (inactive)
NC(=O)CCCC1=NS(=O)(=O)c2ccccc2N1 | 10.1% (inactive)
Clc1cccc(Cl)c1Cn1nnc(-c2cccs2)n1 | -50.8% (inactive)
CC(C)(C)n1nc2c(c1NC(=O)c1ccc(S(=O)(=O)N3CCCC3)cc1)CS(=O)C2 (stereo not given) | 6.6% (inactive)
Clc1ccc(Cc2nnc(-c3cccs3)o2)cc1 | -59.5% (inactive)
Cn1c(NC(=O)c2ccco2)c(-c2ccccc2Cl)c(=O)c2ccccc21 | -7.6% (inactive)
O=C(NCc1ccccn1)Nc1ccc(F)cc1 | -14.7% (inactive)
O=C(O)C1CCCN(S(=O)(=O)c2cccc3cccnc23)C1 (stereo not given) | -5.7% (inactive)
COC(=O)c1ccc(NC(=O)C(C)N2C(=O)c3ccccc3C2=O)cc1 (stereo not given) | -11.5% (inactive)
CC(=O)OC(C(=O)NCCc1ccccc1)c1cccnc1 (stereo not given) | 4.1% (inactive)
CCC(=O)Nc1cccc(NC(=O)CSc2nnc(-c3ccc(NS(C)(=O)=O)cc3)n2C)c1 | -2.4% (inactive)
CCc1ccc2oc(-c3ccc(N)cc3)nc2c1 | 50.8% (active)
COc1ccc(OC)c(Nc2nc(-c3ccc(O)c(O)c3)cs2)c1 | 85.3% (active)
CCOC(=O)N1CCN(C(=O)C2CCN(c3ncnc4c3sc3cccc(F)c34)CC2)CC1 | 55.2% (active)
CCOC(=O)N1CCN(CC(=O)Nc2cc(C)nn2-c2nc3ccccc3s2)CC1 | -0.5% (inactive)
CCOC(=O)Cc1csc(NC(=O)C(C)(C)C)n1 | -20.2% (inactive)
O=C(CN1C(=O)COc2ccccc21)NCCN1CCc2ccccc2C1 | 1.3% (inactive)
OCCCNC(c1ccccc1)c1ccc(O)cc1 (stereo not given) | -6.6% (inactive)
Fc1ccc2nc(Nc3nc4c(s3)CCCC4)sc2c1 | -90% (inactive)
COc1ccc(N2CCN(CCNC(=O)CCN3C(=O)COc4ccccc43)CC2)cc1 | 11.5% (inactive)
CCCCOC(=O)c1[nH]c(C)c(C(=O)OC)c1C | -77.7% (inactive)
